# Assay results: PubChem BioAssay (EPA / NIEHS)
# Records with an inconclusive call do not appear. The source made the active and inactive calls. How the source made its calls: active means hit-call score of the fitted dose curve at least 0.9, where 1 is the maximum; inconclusive means response in the unintended direction; inactive means score below 0.9.
# How the values were obtained:
# [1] = system: frog Androgen Receptor (AR), gene 399456; assay: ATG_frAR_XSP1: Attagene TRANS-FACTORIAL Multi-Species (XSP1) HepG2 Assay for frog Androgen Receptor (AR) (AID 2283770)
# Protocol: ATG_XSP1_multi-species_TRANS is a cell-based, multiplexed assay created by modifying the existing Attagene TRANS-FACTORIAL system to include a panel of nuclear receptors from some or all the following species: human (Homo sapiens), mouse (Mus musculus), frog (Xenopus laevis), zebrafish (Danio rerio), chicken (Gallus gallus), and turtle (Chrysemys picta). The ECOTOX-FACTORIAL format uses HepG2, a human liver cell line, with measurements taken at 24 hours after chemical dosing in a 24-well plate. Xsp1 included 3 nM 6-alpha-fluorotestosterone to partially stimulate the androgen receptor.ATG_frAR_XSP1 is one of 29 assay components measured or calculated from the ATG_XSP1_multi-species_TRANS assay. It is designed to make measurements of mRNA induction, a form of inducible reporter, as detected with fluorescence intensity signals by Reverse transcription polymerase chain reaction (RT-PCR) and Capillary electrophoresis technology.The assay endpoint ATG_frAR_XSP1 was analyzed in the positive analysis fitting direction relative to DMSO as the negative control and baseline of activity. […] Furthermore, this assay endpoint can be referred to as a primary readout, because this assay has produced multiple assay endpoints where this one serves a reporter gene function. […]
# [2] = ACEA_AR_antagonist_AUC_viability: ACEA Biosciences xCELLigence Real-Time Cell Analysis on Androgen Receptor Antagonism for Viability (AID 2283776);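 further: 22Rv1 human prostate cancer cells growing on impedance electrode plates; area under impedance growth curve at 80 h after dosing as viability; hits lower the growth signal relative to DMSO meaning cytotoxicity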
# In short: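 Impedance read-out (RT-CES): area under growth curve at 80 h post-dose, loss of signal scored vs DMSO baseline. 22Rv1 cells; 8-pt 1:4 series, top 100 uM final, ≤0.5% DMSO; biological duplicate.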
compound,measurement,setting,value
O=C(c1ccc(O)cc1O)c1ccc(O)cc1O,AC50,[1],2.75 µM (active)
CCCCC(CC)COC(=O)c1ccccc1C(=O)O (stereo not drawn),outcome,[1],inactive
C=CCOC(Cn1ccnc1)c1ccc(Cl)cc1Cl (stereo not drawn),AC50,[2],41.6 µM (active)
